Common to all, as to experiment: DAPPL (digital affinity profiling via proximity ligation, sequencing); 10 mM Tris-HCl pH 7.5, 50 mM NaCl, 1 mM DTT, 4% glycerol, room temperature, 30 min; GST-TFs on glutathione beads, 16-mer random dsDNA library, 0.1% formaldehyde crosslink after washing; high values mean tight binding
In test [1] the target is T1, FLI1 (Homo sapiens, UniProt Q01543 1-452).
T1 sequence: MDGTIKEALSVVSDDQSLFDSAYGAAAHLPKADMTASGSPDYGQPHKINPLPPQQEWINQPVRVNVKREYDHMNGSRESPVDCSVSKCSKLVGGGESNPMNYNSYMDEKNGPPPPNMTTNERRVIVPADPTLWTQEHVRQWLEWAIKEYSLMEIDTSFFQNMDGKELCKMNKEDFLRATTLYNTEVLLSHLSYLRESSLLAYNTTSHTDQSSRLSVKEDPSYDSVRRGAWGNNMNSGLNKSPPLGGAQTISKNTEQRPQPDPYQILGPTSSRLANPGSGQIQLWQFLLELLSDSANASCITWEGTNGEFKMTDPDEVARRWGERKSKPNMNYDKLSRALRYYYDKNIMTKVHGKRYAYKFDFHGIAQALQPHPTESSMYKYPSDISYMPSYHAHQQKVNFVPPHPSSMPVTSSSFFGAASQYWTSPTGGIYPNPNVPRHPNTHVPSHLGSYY
As to conditions: protein: recombinant; tags: N-terminal GST; dsDNA, one strand shown. In a few lines: (§1)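 Beads coated with glutathione captured GST-fused human transcription factors that had been expressed in yeast, and the factors were then given DNA barcodes and pooled with a tag-only sample. The pools were incubated with 200 nmole of a random double-stranded 16-mer DNA library in Tris/NaCl/DTT/glycerol buffer for 30 min at room temperature, washed, crosslinked with 0.1% formaldehyde and proximity-ligated with BsaI/T4 ligase at 37 °C for 1 h. PCR amplification and Illumina NextSeq500 sequencing came last. Binding signal is each hexamer's read frequency for a factor divided by its frequency for the tag-only sample.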

For test [2], the target named is T2, ELK1 (Homo sapiens, UniProt P19419 1-428).
T2 sequence: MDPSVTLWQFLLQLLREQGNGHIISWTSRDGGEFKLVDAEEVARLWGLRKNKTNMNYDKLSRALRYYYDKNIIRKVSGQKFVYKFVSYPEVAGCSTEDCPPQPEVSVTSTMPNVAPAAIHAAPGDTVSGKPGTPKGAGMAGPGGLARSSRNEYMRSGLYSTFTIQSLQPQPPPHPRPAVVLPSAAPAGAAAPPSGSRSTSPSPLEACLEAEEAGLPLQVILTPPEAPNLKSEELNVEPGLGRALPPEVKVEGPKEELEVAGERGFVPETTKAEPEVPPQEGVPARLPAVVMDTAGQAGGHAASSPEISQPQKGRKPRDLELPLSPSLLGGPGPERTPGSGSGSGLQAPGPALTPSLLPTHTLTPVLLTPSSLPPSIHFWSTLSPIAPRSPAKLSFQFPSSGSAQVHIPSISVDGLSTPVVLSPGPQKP
As to conditions: protein: recombinant; tags: N-terminal GST; dsDNA, one strand shown. In a few lines: as §1

Test [3] has as its target T3, GABPA (Homo sapiens, UniProt Q06546 1-454).
T3 sequence: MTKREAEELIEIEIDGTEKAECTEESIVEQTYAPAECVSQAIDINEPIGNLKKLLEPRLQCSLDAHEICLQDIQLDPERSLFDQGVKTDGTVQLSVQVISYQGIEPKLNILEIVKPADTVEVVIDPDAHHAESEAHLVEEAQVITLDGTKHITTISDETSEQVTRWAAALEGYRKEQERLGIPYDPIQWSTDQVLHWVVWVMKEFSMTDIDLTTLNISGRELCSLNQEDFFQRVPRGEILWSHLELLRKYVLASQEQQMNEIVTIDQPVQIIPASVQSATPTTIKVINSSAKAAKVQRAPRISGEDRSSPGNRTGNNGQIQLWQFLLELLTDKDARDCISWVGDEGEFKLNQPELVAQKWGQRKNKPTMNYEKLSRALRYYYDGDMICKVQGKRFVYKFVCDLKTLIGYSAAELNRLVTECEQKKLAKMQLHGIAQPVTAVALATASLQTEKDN
The settings on record: protein: recombinant; tags: N-terminal GST; dsDNA, one strand shown. In a few lines:
as §1

Test [4] concerns the target T4, ERG (Homo sapiens, UniProt P11308 1-479).
T4 sequence: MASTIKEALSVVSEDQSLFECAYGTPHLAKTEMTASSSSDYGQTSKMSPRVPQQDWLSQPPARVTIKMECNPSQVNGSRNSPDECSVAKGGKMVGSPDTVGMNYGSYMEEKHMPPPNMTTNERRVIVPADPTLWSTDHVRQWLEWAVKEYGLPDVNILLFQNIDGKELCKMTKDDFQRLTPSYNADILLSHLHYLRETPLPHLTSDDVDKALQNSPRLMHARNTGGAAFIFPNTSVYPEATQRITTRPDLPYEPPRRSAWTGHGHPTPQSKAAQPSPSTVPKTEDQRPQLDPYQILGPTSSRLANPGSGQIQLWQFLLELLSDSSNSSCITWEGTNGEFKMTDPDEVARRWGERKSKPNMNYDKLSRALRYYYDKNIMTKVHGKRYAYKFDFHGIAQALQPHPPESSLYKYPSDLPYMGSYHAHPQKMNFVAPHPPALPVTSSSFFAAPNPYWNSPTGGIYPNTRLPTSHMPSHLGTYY
The settings on record: protein: recombinant; tags: N-terminal GST; dsDNA, one strand shown. The gist of the method: as §1

The target in test [5] is ELF1 (Homo sapiens, UniProt P32519 1-619). The settings on record: protein: recombinant; tags: N-terminal GST; dsDNA, one strand shown. The gist of the method: as §1
The target of test [6] is T5, EHF (Homo sapiens, UniProt Q9NZC4 1-300).
T5 sequence: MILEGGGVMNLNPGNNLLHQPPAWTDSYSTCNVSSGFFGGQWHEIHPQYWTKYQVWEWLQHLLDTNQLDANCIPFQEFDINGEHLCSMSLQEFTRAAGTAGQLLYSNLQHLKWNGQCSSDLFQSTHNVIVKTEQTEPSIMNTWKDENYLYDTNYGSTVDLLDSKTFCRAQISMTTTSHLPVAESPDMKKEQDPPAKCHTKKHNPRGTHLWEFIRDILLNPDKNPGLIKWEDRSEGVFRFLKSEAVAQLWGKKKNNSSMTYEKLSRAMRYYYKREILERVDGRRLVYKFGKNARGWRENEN
As to conditions: protein: recombinant; tags: N-terminal GST; dsDNA, one strand shown. The gist of the method: as §1

In test [7] the target is SPI1 (Homo sapiens, UniProt P17947 1-270). As to conditions: protein: recombinant; tags: N-terminal GST; dsDNA, one strand shown. The gist of the method:
as §1

Test [8] has as its target SPIB (Homo sapiens, UniProt Q01892 1-262). The settings on record: protein: recombinant; tags: N-terminal GST; dsDNA, one strand shown. In a few lines: as §1
Test [9] has as its target T6, ELK3 (Homo sapiens, UniProt P41970 1-407).
T6 sequence: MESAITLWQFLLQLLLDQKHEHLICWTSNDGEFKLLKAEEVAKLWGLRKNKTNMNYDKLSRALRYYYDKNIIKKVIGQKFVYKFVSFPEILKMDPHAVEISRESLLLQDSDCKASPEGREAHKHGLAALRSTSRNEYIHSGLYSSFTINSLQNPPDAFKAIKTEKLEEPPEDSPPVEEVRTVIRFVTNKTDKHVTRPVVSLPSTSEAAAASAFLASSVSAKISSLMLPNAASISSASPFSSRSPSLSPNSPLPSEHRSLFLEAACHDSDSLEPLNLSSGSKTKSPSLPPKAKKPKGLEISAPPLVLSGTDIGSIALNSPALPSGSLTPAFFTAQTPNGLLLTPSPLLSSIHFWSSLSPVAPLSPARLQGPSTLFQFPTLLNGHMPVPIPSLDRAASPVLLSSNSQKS
As to conditions: protein: recombinant; tags: N-terminal GST; dsDNA, one strand shown. The gist of the method: as §1

Test [10] deals with T7, FEV (Homo sapiens, UniProt Q99581 1-238).
T7 sequence: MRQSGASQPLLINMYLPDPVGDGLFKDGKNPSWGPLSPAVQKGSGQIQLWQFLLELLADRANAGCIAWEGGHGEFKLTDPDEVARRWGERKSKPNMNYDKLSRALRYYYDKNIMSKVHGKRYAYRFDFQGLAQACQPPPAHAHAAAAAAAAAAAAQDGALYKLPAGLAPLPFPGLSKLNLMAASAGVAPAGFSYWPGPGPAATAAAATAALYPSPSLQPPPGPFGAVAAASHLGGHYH
As to conditions: protein: recombinant; tags: N-terminal GST; dsDNA, one strand shown. In a few lines:
as §1

Test [11] deals with ETV5 (Homo sapiens, UniProt P41161 1-510). As to conditions: protein: recombinant; tags: N-terminal GST; dsDNA, one strand shown. The gist of the method: as §1
For test [12], the target named is HSF1 (Homo sapiens, UniProt Q00613 1-529). The settings on record: protein: recombinant; tags: N-terminal GST; chain copies: 3; dsDNA, one strand shown. The gist of the method: as §1
Test [13] addresses ELF4 (Homo sapiens, UniProt Q99607 1-663). As to conditions: protein: recombinant; tags: N-terminal GST; dsDNA, one strand shown. In a few lines: as §1
In test [14] the target is T8, ELK4 (Homo sapiens, UniProt P28324-2 1-405).
T8 sequence: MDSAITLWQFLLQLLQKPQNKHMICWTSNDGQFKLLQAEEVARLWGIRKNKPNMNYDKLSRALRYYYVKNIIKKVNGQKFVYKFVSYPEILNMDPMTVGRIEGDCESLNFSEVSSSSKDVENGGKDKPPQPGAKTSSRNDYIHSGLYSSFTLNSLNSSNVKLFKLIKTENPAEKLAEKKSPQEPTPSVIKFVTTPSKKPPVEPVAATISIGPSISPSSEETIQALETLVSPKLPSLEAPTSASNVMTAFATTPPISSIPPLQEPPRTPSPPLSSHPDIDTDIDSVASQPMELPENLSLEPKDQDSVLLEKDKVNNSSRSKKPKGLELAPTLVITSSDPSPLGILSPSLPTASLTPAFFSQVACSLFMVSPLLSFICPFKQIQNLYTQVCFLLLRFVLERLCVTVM
As to conditions: protein: recombinant; tags: N-terminal GST; dsDNA, one strand shown. The gist of the method: as §1

Test [15] deals with T9, ETV2 (Homo sapiens, UniProt O00321 1-342).
T9 sequence: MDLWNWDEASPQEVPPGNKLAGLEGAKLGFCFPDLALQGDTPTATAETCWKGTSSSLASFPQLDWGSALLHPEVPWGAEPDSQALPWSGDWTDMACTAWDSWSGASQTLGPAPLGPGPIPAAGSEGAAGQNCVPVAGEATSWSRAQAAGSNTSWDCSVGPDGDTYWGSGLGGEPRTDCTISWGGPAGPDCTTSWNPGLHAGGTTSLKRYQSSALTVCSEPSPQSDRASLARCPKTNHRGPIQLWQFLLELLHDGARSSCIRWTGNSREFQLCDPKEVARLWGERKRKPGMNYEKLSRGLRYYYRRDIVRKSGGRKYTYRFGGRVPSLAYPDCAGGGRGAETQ
As to conditions: protein: recombinant; tags: N-terminal GST; dsDNA, one strand shown. The gist of the method:
as §1

In test [16] the target is T10, ELF3 (Homo sapiens, UniProt P78545 1-371).
T10 sequence: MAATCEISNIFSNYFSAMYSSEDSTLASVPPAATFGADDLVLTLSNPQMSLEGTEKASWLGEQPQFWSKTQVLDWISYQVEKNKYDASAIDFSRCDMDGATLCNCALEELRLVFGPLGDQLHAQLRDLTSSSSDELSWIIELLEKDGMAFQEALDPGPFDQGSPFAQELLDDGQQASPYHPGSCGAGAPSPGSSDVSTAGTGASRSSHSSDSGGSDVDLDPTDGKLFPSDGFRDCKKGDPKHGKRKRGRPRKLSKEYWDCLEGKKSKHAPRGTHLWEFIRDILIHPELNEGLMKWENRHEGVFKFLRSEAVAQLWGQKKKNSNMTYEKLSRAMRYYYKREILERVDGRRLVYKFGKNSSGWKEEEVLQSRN
As to conditions: protein: recombinant; tags: N-terminal GST; dsDNA, one strand shown. In a few lines: as §1

Test [17] addresses CRX (Homo sapiens, UniProt O43186 1-299). As to conditions: protein: recombinant; tags: N-terminal GST; dsDNA, one strand shown. In a few lines: as §1
Test [18] addresses ETV1 (Homo sapiens, UniProt P50549 1-477). As to conditions: protein: recombinant; tags: N-terminal GST; dsDNA, one strand shown. The gist of the method:
as §1

HSF1, sequence (Q00613 whole entry): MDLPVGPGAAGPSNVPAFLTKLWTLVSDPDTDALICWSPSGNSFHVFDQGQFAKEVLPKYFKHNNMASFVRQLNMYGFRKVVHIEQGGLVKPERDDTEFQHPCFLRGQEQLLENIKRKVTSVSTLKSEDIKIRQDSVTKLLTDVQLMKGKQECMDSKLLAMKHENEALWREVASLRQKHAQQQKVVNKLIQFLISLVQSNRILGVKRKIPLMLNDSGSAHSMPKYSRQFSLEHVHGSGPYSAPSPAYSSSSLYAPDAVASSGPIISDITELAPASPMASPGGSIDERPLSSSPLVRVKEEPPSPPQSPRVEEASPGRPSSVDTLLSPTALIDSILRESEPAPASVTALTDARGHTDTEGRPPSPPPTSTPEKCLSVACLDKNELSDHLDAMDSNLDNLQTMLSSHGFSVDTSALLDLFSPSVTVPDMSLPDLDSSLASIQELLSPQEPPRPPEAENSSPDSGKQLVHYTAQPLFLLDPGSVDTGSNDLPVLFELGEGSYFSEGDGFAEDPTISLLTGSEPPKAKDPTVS
SPIB, sequence (Q01892 whole entry): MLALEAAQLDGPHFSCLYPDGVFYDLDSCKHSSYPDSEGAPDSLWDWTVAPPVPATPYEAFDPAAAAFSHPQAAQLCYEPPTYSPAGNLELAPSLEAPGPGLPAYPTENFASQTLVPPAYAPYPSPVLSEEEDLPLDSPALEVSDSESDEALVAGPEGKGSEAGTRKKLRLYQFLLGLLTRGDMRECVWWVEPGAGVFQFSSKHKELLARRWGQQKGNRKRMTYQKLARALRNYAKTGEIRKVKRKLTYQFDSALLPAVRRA
CRX, sequence (O43186 whole entry): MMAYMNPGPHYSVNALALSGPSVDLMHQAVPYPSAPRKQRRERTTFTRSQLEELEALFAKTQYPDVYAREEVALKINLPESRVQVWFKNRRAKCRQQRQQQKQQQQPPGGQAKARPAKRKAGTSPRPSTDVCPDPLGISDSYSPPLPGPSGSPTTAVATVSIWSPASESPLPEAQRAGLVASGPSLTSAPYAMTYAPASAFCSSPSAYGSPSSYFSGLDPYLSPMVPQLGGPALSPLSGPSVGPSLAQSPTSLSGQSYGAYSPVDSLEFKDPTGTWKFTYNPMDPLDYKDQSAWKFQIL
ETV1, sequence (P50549 whole entry): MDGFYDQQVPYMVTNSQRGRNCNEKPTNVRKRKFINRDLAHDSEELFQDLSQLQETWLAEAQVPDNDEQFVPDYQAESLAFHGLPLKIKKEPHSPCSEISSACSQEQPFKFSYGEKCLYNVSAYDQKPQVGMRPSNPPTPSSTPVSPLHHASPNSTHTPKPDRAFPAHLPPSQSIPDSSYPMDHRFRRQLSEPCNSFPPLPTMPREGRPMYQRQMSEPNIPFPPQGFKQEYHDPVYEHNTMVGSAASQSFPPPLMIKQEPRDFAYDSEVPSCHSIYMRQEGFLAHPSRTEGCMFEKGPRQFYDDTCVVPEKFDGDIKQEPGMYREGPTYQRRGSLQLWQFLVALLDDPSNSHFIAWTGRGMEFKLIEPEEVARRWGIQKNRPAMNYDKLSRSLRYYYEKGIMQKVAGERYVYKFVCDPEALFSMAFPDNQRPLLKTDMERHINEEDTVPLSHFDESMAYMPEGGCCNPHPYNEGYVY
ELF4, sequence (Q99607 whole entry): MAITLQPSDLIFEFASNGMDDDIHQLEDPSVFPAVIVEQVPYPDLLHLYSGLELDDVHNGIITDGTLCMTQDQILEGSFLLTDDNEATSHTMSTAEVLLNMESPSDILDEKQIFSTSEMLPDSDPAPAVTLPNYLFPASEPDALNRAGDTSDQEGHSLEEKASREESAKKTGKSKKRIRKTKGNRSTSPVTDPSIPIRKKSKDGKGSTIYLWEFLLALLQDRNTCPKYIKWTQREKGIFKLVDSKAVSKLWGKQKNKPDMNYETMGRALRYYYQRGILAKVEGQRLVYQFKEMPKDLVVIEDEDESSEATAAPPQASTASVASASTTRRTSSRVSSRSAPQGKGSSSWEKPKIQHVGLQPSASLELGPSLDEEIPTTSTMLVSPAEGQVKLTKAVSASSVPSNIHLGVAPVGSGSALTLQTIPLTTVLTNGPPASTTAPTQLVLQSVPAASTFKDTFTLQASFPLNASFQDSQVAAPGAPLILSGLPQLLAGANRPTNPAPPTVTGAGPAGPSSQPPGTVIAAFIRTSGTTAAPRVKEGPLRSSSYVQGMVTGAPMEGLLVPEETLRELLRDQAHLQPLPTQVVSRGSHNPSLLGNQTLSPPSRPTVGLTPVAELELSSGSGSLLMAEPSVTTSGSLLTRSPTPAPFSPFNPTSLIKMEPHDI
ELF1, sequence (P32519 whole entry): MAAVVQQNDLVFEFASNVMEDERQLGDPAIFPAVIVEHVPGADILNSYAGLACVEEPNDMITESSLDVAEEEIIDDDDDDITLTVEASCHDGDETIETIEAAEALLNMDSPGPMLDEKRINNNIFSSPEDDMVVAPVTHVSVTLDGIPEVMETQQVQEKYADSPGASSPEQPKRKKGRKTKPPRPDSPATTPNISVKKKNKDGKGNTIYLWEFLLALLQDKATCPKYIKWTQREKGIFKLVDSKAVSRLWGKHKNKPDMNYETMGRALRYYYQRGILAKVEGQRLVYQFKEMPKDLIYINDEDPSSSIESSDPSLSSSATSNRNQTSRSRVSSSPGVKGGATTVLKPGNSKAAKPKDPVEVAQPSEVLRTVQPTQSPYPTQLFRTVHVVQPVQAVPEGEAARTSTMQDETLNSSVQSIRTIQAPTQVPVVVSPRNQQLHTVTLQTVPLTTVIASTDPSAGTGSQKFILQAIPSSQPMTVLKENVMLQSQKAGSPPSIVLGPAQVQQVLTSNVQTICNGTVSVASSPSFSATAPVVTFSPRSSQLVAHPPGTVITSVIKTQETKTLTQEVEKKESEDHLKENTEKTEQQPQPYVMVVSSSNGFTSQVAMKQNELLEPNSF
ETV5, sequence (P41161 whole entry): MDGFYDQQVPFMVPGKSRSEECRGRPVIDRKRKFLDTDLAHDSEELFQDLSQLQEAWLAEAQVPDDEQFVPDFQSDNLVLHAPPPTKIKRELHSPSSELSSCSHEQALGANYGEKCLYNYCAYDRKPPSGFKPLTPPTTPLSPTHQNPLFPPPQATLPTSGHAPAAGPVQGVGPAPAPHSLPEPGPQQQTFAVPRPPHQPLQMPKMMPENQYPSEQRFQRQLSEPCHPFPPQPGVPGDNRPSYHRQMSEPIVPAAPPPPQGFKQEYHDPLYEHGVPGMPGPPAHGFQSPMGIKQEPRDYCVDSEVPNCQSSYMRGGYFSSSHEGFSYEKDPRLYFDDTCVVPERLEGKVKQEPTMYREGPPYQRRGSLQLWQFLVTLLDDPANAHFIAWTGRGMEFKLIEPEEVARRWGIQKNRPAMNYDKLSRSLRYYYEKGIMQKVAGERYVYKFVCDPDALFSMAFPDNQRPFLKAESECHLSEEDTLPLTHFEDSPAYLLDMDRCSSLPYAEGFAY

Turning to CTAGTA, the binding signal in test [1] was 1.08 fold enrichment (6-mer frequency, TF over GST control); in test [2], 1.03 fold enrichment (6-mer frequency, TF over GST control); in [3], 1.08 fold enrichment (6-mer frequency, TF over GST control); in test [4] it was 1.06 fold enrichment (6-mer frequency, TF over GST control); in test [5] it was 1.15 fold enrichment (6-mer frequency, TF over GST control); in test [6], 1.08 fold enrichment (6-mer frequency, TF over GST control). Besides, the binding signal in [7] was 1.13 fold enrichment (6-mer frequency, TF over GST control); in test [8] it was 1.1 fold enrichment (6-mer frequency, TF over GST control); in test [9], 1.17 fold enrichment (6-mer frequency, TF over GST control); in test [10], 1.04 fold enrichment (6-mer frequency, TF over GST control); in [11] it was 1.08 fold enrichment (6-mer frequency, TF over GST control); in test [12], 1.86 fold enrichment (6-mer frequency, TF over GST control). In addition, the binding signal in test [13] was 1.07 fold enrichment (6-mer frequency, TF over GST control); in [14], 1.09 fold enrichment (6-mer frequency, TF over GST control); in test [15] it was 1.1 fold enrichment (6-mer frequency, TF over GST control); in [16], 1.18 fold enrichment (6-mer frequency, TF over GST control); in [17], 1.38 fold enrichment (6-mer frequency, TF over GST control); in [18], 1.04 fold enrichment (6-mer frequency, TF over GST control).
